# Assay results from PubChem BioAssay AID602143 (Vanderbilt Specialized Chemistry Center, 2011).
# Values joined by “and” are separate entries in the source; they are usually repeats but may differ in a detail not shown here. Equal values may be shown once. Active and inactive are the calls of the source. Rule as the data show it: active = remaining activity below about 50%; inactive = the rest.
# Biological target: Phospholipase D2 (Homo sapiens) (UniProt O14939)
# Assay: PLD2 inhibitors in cells, cell-based, HEK293, single concentration (AID 602143);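 also: tested at 200 nM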
# Details: HEK293 cellular PLD2 activity, percent of control; active compounds read low
# Phospholipase D2 (Homo sapiens), sequence (O14939 whole entry, looked up): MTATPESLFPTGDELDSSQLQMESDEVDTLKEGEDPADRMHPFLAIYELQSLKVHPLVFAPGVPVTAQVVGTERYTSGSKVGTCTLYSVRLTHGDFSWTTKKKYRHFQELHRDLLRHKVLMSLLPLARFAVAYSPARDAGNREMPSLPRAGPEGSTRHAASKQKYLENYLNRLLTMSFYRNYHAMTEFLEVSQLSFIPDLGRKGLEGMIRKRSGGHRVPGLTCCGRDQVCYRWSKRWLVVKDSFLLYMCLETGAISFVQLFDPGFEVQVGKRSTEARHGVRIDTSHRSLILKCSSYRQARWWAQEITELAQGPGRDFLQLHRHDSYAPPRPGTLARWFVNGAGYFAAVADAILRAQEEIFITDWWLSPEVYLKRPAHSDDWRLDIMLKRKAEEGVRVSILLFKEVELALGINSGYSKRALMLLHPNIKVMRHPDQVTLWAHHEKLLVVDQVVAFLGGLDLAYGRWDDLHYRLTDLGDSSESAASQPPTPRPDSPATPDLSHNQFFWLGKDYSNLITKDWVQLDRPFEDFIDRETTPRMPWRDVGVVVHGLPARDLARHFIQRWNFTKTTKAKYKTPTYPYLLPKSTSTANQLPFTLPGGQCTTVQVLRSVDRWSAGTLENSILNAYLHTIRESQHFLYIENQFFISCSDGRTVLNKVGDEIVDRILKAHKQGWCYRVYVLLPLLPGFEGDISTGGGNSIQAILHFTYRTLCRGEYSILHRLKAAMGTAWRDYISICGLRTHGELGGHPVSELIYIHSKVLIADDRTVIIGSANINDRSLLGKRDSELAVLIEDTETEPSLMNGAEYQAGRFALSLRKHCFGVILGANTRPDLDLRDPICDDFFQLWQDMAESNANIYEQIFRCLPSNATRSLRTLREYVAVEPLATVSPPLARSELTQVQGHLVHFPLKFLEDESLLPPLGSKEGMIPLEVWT
# Phospholipase D2 (Homo sapiens), sequence (O14939 whole entry, looked up): as above
row,Structure (SMILES),remaining activity
1,C[C@@H](NC(=O)NCCN1CCC(n2c(=O)[nH]c3ccccc32)CC1)c1ccccc1,107% (inactive) and 123% (inactive)
2,O=C(NCCN1CCN(c2ncccn2)CC1)c1ccc(F)cc1,92.2% (inactive)
3,C[C@@H](CN1CCC(c2nc3ccccc3[nH]2)CC1)NC(=O)C1CC1c1ccccc1 (stereo not given in full),90.3% (inactive)
4,O=C(c1ccc(Cl)cc1)N1CCC(n2c(=O)[nH]c3cc(Cl)ccc32)CC1,60.2% (inactive)
5,Cc1ccccc1NC(=S)NCCN1CCC(n2c(=O)[nH]c3ccccc32)CC1,145% (inactive)
6,O=C(NCCN1CCC(n2c(=O)[nH]c3ccccc32)CC1)c1ccccc1-c1ccccc1,83.4% (inactive)
7,O=C(NCCN1CCC2(CC1)CCN(c1ccccc1)C2=O)c1cnc2ccccc2c1,42.3% (active)
8,O=C(NCCN1CCC(n2c(=O)[nH]c3ccccc32)CC1)c1cc2ccc3ccccc3c2c2ccccc12,109% (inactive)
9,O=C(NCCN1CCC(n2c(=O)[nH]c3ccccc32)CC1)c1ccc2c(c1)CCCC2,96.1% (inactive)
10,O=C(c1ccc2ccccc2c1)N1CCC2(CC1)C(=O)NCN2c1ccccc1,75.8% (inactive)
11,COc1cc(C(=O)NCCN2CCN(c3ccncc3)CC2)ccc1N,130% (inactive)
12,C[C@@H](CN1CC=C(n2c(=O)[nH]c3ccccc32)CC1)NC(=O)[C@H]1C[C@@H]1c1ccccc1,74.4% (inactive)
13,C[C@@H](CN1CCC(c2nc3ccccc3[nH]2)CC1)NC(=O)c1ccc2ccccc2c1,86.5% (inactive)
14,O=C(NCCN1CCC(c2nc3ccccc3[nH]2)CC1)C1CC1c1ccccc1 (stereo not given),95.6% (inactive)
15,O=C1Cc2cc(CCN3CCN(c4nsc5ccccc45)CC3)c(Cl)cc2N1,105% (inactive)
16,CC(C)[C@@H](CN1CCC(n2c(=O)[nH]c3ccccc32)CC1)NC(=O)[C@@H]1C[C@H]1c1ccccc1,74% (inactive)
17,O=C(C1C[C@@H]1c1ccccc1)N1CCC(n2c(=O)[nH]c3cc(Cl)ccc32)CC1 (stereo not given in full),72.5% (inactive)
18,COc1ccccc1NC(=S)NCCN1CCC(n2c(=O)[nH]c3ccccc32)CC1,126% (inactive)
19,C[C@@H](CN1CCC(n2c(=O)[nH]c3cc(I)ccc32)CC1)NC(=O)C1CC1c1ccccc1 (stereo not given in full),99.2% (inactive)
20,C[C@@H](CN1CCC2(C=Cc3ccccc32)CC1)NC(=O)c1cnc2ccccc2c1,77.4% (inactive)

row,Structure (SMILES),remaining activity
1,O=C(NCCN1CCC(n2c(=O)[nH]c3ccccc32)CC1)c1ccc(Cc2ccccc2)cc1,72.9% (inactive)
2,CC(=O)c1cccc(NC(=O)NCCN2CCC(n3c(=O)[nH]c4ccccc43)CC2)c1,118% (inactive)
3,Cc1cc(C)c(S(=O)(=O)NCCN2CCC(n3c(=O)[nH]c4ccccc43)CC2)c(C)c1,98.8% (inactive)
4,O=C(NCCN1CCN(c2ccccn2)CC1)c1ccc(F)cc1,101% (inactive)
5,O=C(NCCN1CCC(n2c(=O)[nH]c3ccccc32)CC1)c1cccc2ccc3ccccc3c12,65.9% (inactive)
6,O=C(NCCN1CCC(n2c(=O)[nH]c3ccccc32)CC1)c1cc2ccccc2c2ccccc12,51.2% (inactive)
7,CN1CCC2(CCN(CCNC(=O)[C@H]3C[C@@H]3c3ccccc3)CC2)C1=O,102% (inactive)
8,NC1(CN2CCC(n3c(=O)[nH]c4cc(Cl)ccc43)CC2)CCCC1 (tested in a mixture with another compound),94.3% (inactive)
9,COc1ccc(S(=O)(=O)NCCN2CCC(n3c(=O)[nH]c4ccccc43)CC2)cc1,127% (inactive)
10,CN(CCN1CCC(n2c(=O)[nH]c3ccccc32)CC1)C(=O)c1ccc2ccccc2c1,101% (inactive)
11,CCOC(=O)CNC(=O)NCCN1CCC(n2c(=O)[nH]c3ccccc32)CC1,121% (inactive)
12,C[C@@H](CN1CCC(n2c(=O)[nH]c3ccccc32)CC1)NC(=O)c1ccc(C(F)(F)F)cc1,76.2% (inactive)
13,O=C(NCCN1CCC2(CC1)CNc1ccccc12)c1ccc2ccccc2c1,61.8% (inactive)
14,COc1ccc(S(=O)(=O)NCCN2CCC(n3c(=O)[nH]c4ccccc43)CC2)cc1OC,77.1% (inactive)
15,O=C(NCCN1CCC(n2c(=O)[nH]c3ccccc32)CC1)c1cnc2ccccc2n1,87.4% (inactive)
16,C[C@@H](CN1CCC(n2c(=O)[nH]c3ccccc32)CC1)NC(=O)COc1ccccc1,88.2% (inactive)
17,O=C(NCCN1CCC(n2c(=O)[nH]c3ccccc32)CC1)c1ccc2cccc3c2c1CC3,98% (inactive)
18,O=C(NCCN1CCC(C(=O)Nc2ccccc2)CC1)c1ccc2ccccc2c1,106% (inactive)
19,C[C@H](CN1CCC(n2nnc3ccccc32)CC1)NC(=O)c1ccc2ccccc2c1,48.2% (active)
20,C=CCCCCCCCCC(=O)NCCN1CCC(n2c(=O)[nH]c3ccccc32)CC1,65.3% (inactive)
